Experimental data as given in PubChem BioAssay (NCATS).
Values joined by “and” are separate entries in the source; they are usually repeats but may differ in a detail not shown here. Identical values can stand only once. Results filed as inconclusive are left out. Values without a mark were called inactive. Active and inactive are the calls of the source. The call rests on the fitted dose curve; in most records, active means well fitted inhibition curve with a large enough effect; inconclusive means small, poorly fitted or top-dose-only effect; inactive means flat fitted curve, though single readings scatter.

tested on: KB-3-1; assay: Cytotoxic Profiling of Annotated Libraries Using Quantitative High-Throughput Screening (AID 1296008); conditions: Five cell lines viability, CellTiter-Glo ATP luminescence, 48-72 h; max response: hits give low values; further: nearly all actives have a fitted effect of over 60% in size
Summary of the method: (§1)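 Cells exposed to compounds for 48 or 72 hr at 37 degrees Celsius. Viability read as ATP-coupled luminescence with CellTiter-Glo after 10 min at room temperature.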
On the % scale 0 is the no-effect control and ±100 the full control effect.

Compound	max response
CC(CNC1CCCCC1)OC(=O)c1ccccc1 (centres undefined)	3.78%
CC1(COc2ccc(CC3SC(=O)NC3=O)cc2)CCCCC1 (centres undefined)	-1.45%
N[C@H](C(=O)O)[C@@H](O)c1ccc(O)c(O)c1	-1.88%
CN(C)CCOC(=O)C(c1ccccc1)C1(O)CCCC1 (centres undefined)	-12%
CCCCN=C(N)N=C(N)N	1.99%
COC(=O)C(c1ccccc1Cl)N1CCc2sccc2C1 (centres undefined)	-8.1%
O=C1[C@H](CC[C@H](O)c2ccc(F)cc2)[C@@H](c2ccc(O)cc2)N1c1ccc(F)cc1	-8.72% and 5.64%
CCN(CC)CCOc1ccccc1C(=O)CCc1ccccc1	-2.43%
CC(=O)Nc1ccc(OCC(O)CNC(C)C)cc1 (centres undefined)	-4.81%
Cc1cc(NS(=O)(=O)c2ccc(N)cc2)nc(C)n1	15.3%
COc1ccc(CCN(C)CCCN2CCc3cc(OC)c(OC)cc3CC2=O)cc1OC	-10.8%
CC(C(=O)O)c1cccc(Oc2ccccc2)c1 (centres undefined)	-5.06%
CCCCc1cc2ccccc2c(OCCN(C)C)n1	-3.23%
NCCNC(=O)c1ccc(Cl)cn1	-16.4%
CCc1oc2ccccc2c1C(=O)c1cc(Br)c(O)c(Br)c1	-3.26%
Nc1nc(Cl)nc2c1ncn2[C@@H]1O[C@H](CO)[C@@H](O)[C@@H]1F	2.36%
COc1cc([C@H]2Oc3cc([C@H]4Oc5cc(O)cc(O)c5C(=O)[C@@H]4O)ccc3O[C@@H]2CO)ccc1O	47.9%
CC(O)Cn1cnc2c1c(=O)n(C)c(=O)n2C (centres undefined)	13.1%
CC(=O)Nc1ccc(S(=O)(=O)Nc2ccc([N+](=O)[O-])cc2)cc1	15%
COc1ccc(C(=O)c2ccccc2O)c(O)c1	-2.05%
CCCCN1C[C@H](O)[C@@H](O)[C@H](O)[C@H]1CO	15.3%

tested on: NIH3T3; assay: as above; conditions: Five cell lines viability, CellTiter-Glo ATP luminescence, 48-72 h; max response: hits give low values
Summary of the method: as §1

Compound	outcome	max response
C=C1c2cccc(O)c2C(O)=C2C(=O)[C@]3(O)C(O)=C(C(N)=O)C(=O)[C@@H](N(C)C)[C@@H]3[C@@H](O)[C@H]12	inactive	–
C/C=C/c1ccc(O)c(OC)c1	–	-0.28%
CC(=C(CCOC(=O)C(C)C)SSC(CCOC(=O)C(C)C)=C(C)N(C=O)Cc1cnc(C)nc1N)N(C=O)Cc1cnc(C)nc1N	inactive	–
C=C[C@H]1CN2CC[C@H]1C[C@@H]2[C@@H](O)c1ccnc2ccc(OC)cc12	–	1.59%
O=C1C(CCS(=O)c2ccccc2)C(=O)N(c2ccccc2)N1c1ccccc1 (centres undefined)	–	-2.37%
Cc1c[nH]c2ccccc12	inactive	–
Cc1ccc(-c2ncc(Cl)cc2-c2ccc(S(C)(=O)=O)cc2)cn1	–	-3.08%
CC(=O)OCC1=C(C(=O)O)N2C(=O)[C@@H](NC(=O)CSc3ccncc3)[C@H]2SC1	–	1.18%
CN(C)CCC[C@@]1(c2ccc(F)cc2)OCc2cc(C#N)ccc21	–	0.771%
CCC(CC)(CC(=O)Nc1cccc(/C=C/c2nc(C3CCC3)cs2)c1)C(=O)O	–	2.57%
O=[N+]([O-])c1ccc(/C=N\O)o1	–	-18.1%
CCN1CCN(C(=O)N[C@@H](C(=O)N[C@@H]2C(=O)N3C(C(=O)O)=C(CSc4nnnn4C)CS[C@H]23)c2ccc(O)cc2)C(=O)C1=O	–	-3.36%
CC(CNC1CCCCC1)OC(=O)c1ccccc1 (centres undefined)	–	0.669%
CC1(COc2ccc(CC3SC(=O)NC3=O)cc2)CCCCC1 (centres undefined)	inactive	–
N[C@H](C(=O)O)[C@@H](O)c1ccc(O)c(O)c1	–	0.856%
CN(C)CCOC(=O)C(c1ccccc1)C1(O)CCCC1 (centres undefined)	–	-1.59%
CCCCN=C(N)N=C(N)N	–	-1.41%
COC(=O)C(c1ccccc1Cl)N1CCc2sccc2C1 (centres undefined)	–	-4.69%
O=C1[C@H](CC[C@H](O)c2ccc(F)cc2)[C@@H](c2ccc(O)cc2)N1c1ccc(F)cc1	–	-18.6% and -29.1%
CCN(CC)CCOc1ccccc1C(=O)CCc1ccccc1	–	-3.4%
CC(=O)Nc1ccc(OCC(O)CNC(C)C)cc1 (centres undefined)	–	-0.995%
Cc1cc(NS(=O)(=O)c2ccc(N)cc2)nc(C)n1	–	4.17%
COc1ccc(CCN(C)CCCN2CCc3cc(OC)c(OC)cc3CC2=O)cc1OC	–	3.6%
